Most compounds without a hit are left out; they make up all but 2.1% or so of the library.
APP transl inh: inhibitors of APP translation via 5'UTR reporter, primary screen, APP 5'UTR luciferase, SH-SY5Y cells | SH-SY5Y APP 5'UTR-luciferase reporter, luminescence | inhibition, % at 2 µM | 190,000 tested, 0.82% active;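 active means inhibition above a set limit, derived from the sample mean plus 3 SD, cut at about 45% in these data; inconclusive means one replicate passes the limit while the other fails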
IEC-6 tox-1: cytotoxicity in IEC-6 intestinal epithelial cells, primary screen, cytotoxicity control for KLF5 inhibitor project, cell-based, luminescence | IEC-6 cytotoxicity, luminescence viability | inhibition, % at 5 µM | 290,000 tested, 0.78% active | AID 1825, 2009;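 further: 0% = plate median of test compound wells and 100% = cytotoxic reference compound wells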
KLF5 inhibitor: KLF5 expression inhibitors, primary screen, DLD-1 cells, luminescence | DLD-1 KLF5 promoter-luciferase reporter | inhibition, % at 5 µM | 290,000 tested, 0.23% active;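 active means inhibition above a per-plate limit of that plate's mean compound inhibition plus 3 SD, cut at about 60% in these data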;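 further: 0% = DMSO wells and 100% = LY294002 at 200 µM; higher means less KLF5 promoter-driven luciferase light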
BaF3 parental: parental Ba/F3 cell viability inhibition, counter-screen for JAK2V617F inhibitor project, murine pro-B, CellTiter-Glo luminescence; 220,000 tested, 1.1% active; inhibition, % at 5.6 µM; CellTiter-Glo ATP luminescence;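 active means inhibition above a per-campaign cutoff, the mean inhibition of all tested compounds plus 3 SD, cut at about 27% in these data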;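 further: 0% = DMSO wells and 100% = JAK Inhibitor I control wells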
Ba/F3 V617F tox: reduced viability of JAK2V617F-dependent Ba/F3 cells, primary screen, JAK2V617F inhibitor project, cell-based, Ba/F3 EpoR-JAK2V617F, luminescence. ATP luminescence. inhibition, % at 5.6 µM. 220,000 tested, 1.1% active. AID 1446, 2008;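 active means inhibition above the campaign mean plus 3 SD over all tested compounds, cut at about 24% in these data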;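 further: cytokine-independent growth of Ba/F3 cells driven by EpoR plus mutant JAK2; 0% = DMSO-treated cells and 100% = JAK inhibitor I control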
aSyn UTR inh: MLPCN primary screen, SNCA 5' untranslated region; alpha-synuclein 5'UTR reporter, inhibitor activity; AID 1813, 2009; 300,000 tested, 0.82% active; inhibition, % (tested at 7.5 µM); in the data active means inhibition above about 60%; inconclusive means no clear call, values can overlap the other calls;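 further: H4 neuroglioblastoma cells stably carrying SNCA 5'UTR luciferase fusion; 0% = DMSO wells and 100% = positive control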
KLF5 inh confirm: KLF5 expression inhibitors, confirmation, DLD-1 cells, luminescence; shares compounds with KLF5 inhibitor; DLD-1 KLF5 promoter firefly luciferase reporter; inhibition, % at 4 µM; 610 tested, 79% active; AID 1834, 2009;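 active means inhibition above a set limit taken from the earlier primary screen, cut at about 63% in these data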;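 further: 0% = DMSO wells and 100% = LY294002 at 200 µM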
IEC-6 tox-2: cytotoxicity in rat IEC-6 cells, cytotoxicity control for KLF5 inhibitor project, cell-based, luminescence, triplicate; 610 tested, 56% active; shares compounds with KLF5 inhibitor; IEC-6 rat intestinal cells, viability luminescence; inhibition, % at 4 µM; in the data active means inhibition above about 23%;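 further: cells exposed to compounds for 48 hours before viability read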
IEC-6 cytotox cf: cytotoxic compounds in IEC-6 epithelial cells, confirmation, cytotoxicity control, cell-based, luminescence; 1,900 tested, 63% active; shares compounds with IEC-6 tox-1; inhibition, % at 5 µM; IEC-6 rat intestinal epithelial viability;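 further: 0% = vehicle and 100% = reference cytotoxic drug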
Active calls of the source: *. Unless noted, no stated cut-off is given here; in the data, active means inhibition above about 22%; inactive means the rest.

For Cc1ccc2[nH]c(-c3cccc(F)c3)cc(=O)c2c1 the results were APP transl inh 93.2*, IEC-6 tox-1 90.6*, KLF5 inhibitor 62.2*, BaF3 parental 82.8*, Ba/F3 V617F tox 82.9*, aSyn UTR inh 81.0*, KLF5 inh confirm 72.8*, IEC-6 tox-2 59.0* and IEC-6 cytotox cf 57.1*.
Screening NC(=O)N/N=C\c1cc(Br)ccc1O returned APP transl inh -2.8, IEC-6 tox-1 2.3, KLF5 inhibitor -2.8, BaF3 parental 3.0, Ba/F3 V617F tox -4.2 and aSyn UTR inh 17.5.
For CCCCn1cnc2c(c(-c3ccccc3)c(-c3ccccc3)n2Cc2ccco2)c1=N the results were IEC-6 tox-1 -2.4, KLF5 inhibitor 29.3, BaF3 parental -6.3, Ba/F3 V617F tox 5.8 and aSyn UTR inh 31.3.
`O=C(NC1CCCCC1)N1CCC(n2c(=O)[nH]c3ccccc32)CC1` gave APP transl inh -2.8 and aSyn UTR inh 17.7.
`O=C(N/N=C/c1cccc(Oc2ccccc2)c1)c1ccccc1F` gave IEC-6 tox-1 28.5*, KLF5 inhibitor 64.0*, aSyn UTR inh -38.9, KLF5 inh confirm 66.1*, IEC-6 tox-2 1.7 and IEC-6 cytotox cf 21.0.
`Cc1cc(C)c(S(=O)(=O)Nc2ccc3c4c(cccc24)CC3)c(C)c1` gave APP transl inh 95.2*, IEC-6 tox-1 89.3*, KLF5 inhibitor 70.5*, BaF3 parental 79.4*, Ba/F3 V617F tox 76.7*, aSyn UTR inh 106.0*, KLF5 inh confirm 84.2*, IEC-6 tox-2 56.8* and IEC-6 cytotox cf 56.1*.
`COc1ccc(S(=O)(=O)N2CCC3(CC2)CC(=O)c2ccccc2O3)cc1OC` gave aSyn UTR inh 21.2.
`CC(=O)Nc1ccc(NC(=O)C(C)OC(=O)C2CCN(S(=O)(=O)c3ccc4c(c3)OCCO4)CC2)cc1` (stereo unspecified) gave aSyn UTR inh 5.3.
`N#Cc1ccc(-c2cccs2)nc1SCc1cccnc1` gave IEC-6 tox-1 78.7*, KLF5 inhibitor 62.4*, BaF3 parental 69.1*, Ba/F3 V617F tox 73.2*, aSyn UTR inh 90.3*, KLF5 inh confirm 74.7*, IEC-6 tox-2 63.9* and IEC-6 cytotox cf 64.2*.
Screening COc1ccccc1N1CCN(C(=O)C2c3ccccc3Oc3ccccc32)CC1 returned APP transl inh 87.0*, IEC-6 tox-1 82.5*, KLF5 inhibitor 69.6*, BaF3 parental 77.7*, Ba/F3 V617F tox 82.7*, aSyn UTR inh 80.9*, KLF5 inh confirm 70.0*, IEC-6 tox-2 57.3* and IEC-6 cytotox cf 57.4*.
`CC(C)CNC(=O)NC(=O)COc1ncnc2sccc12` gave APP transl inh -2.6, IEC-6 tox-1 -2.2, KLF5 inhibitor -25.6, BaF3 parental 0.2, Ba/F3 V617F tox -3.2 and aSyn UTR inh 14.6.
For O=C(Nc1ccc2nc3n(c(=O)c2c1)CCCCC3)c1c(F)ccc([N+](=O)[O-])c1F the results were IEC-6 tox-1 92.2*, KLF5 inhibitor 62.1*, aSyn UTR inh 84.9*, KLF5 inh confirm -19.0, IEC-6 tox-2 21.5 and IEC-6 cytotox cf 32.3*.
For O=C(NCc1cccs1)C1CCN(S(=O)(=O)c2ccccc2F)CC1 the results were IEC-6 tox-1 3.1, KLF5 inhibitor 7.3, BaF3 parental -0.4, Ba/F3 V617F tox 2.6 and aSyn UTR inh -3.9.

Assay outcomes deposited in PubChem by several laboratories.
